Reference: PubChem BioAssay (Tox21)
Where “and” joins values, the source holds several entries; their conditions need not be identical. Equal values may be shown once. Results filed as inconclusive are left out. A call without a number means that no potency is given here. Calls of active or inactive are those of the source. Unless noted, calls come from the whole dose curve; as a rule, active = well fitted curve in the direction sought with a large enough effect in the repeat runs; inconclusive = weak or mixed curves; inactive = no such curve, though single readings can be large; an effect the other way counts as inactive or inconclusive. Residues, ends and D or L forms follow the SMILES beside them.

Assays:
[1] = qHTS assay to identify small molecule antagonists of the glucocorticoid receptor (GR) signaling pathway - cell viability counter screen (AID 720693); settings: GR-bla HeLa viability, CellTiter-Glo luminescence, 18 h, with 5 nM dexamethasone present; series mostly up to 58.5 µM; note: nearly all actives have a fitted effect of over 55% in size; note: potency is the fitted concentration of half-maximal effect
[2] = qHTS assay for identifying genotoxic compounds that show differential cytotoxicity against isogenic chicken DT40 cell lines with known DNA damage response pathways - wild type cell line (AID 743012); settings: DT40 wild type chicken cells viability, CellTiter-Glo, 40 h; series mostly up to 68.4 µM; note: nearly all actives have a fitted effect of over 60% in size; note: potency is the fitted concentration of half-maximal effect
Method in brief: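 CellTiter-Glo luminescence readout of viability in wild type DT40 cells after 40 h compound exposure at 37 C/5% CO2; 300 cells/well; reagent incubated 30 min at room temperature before reading.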

[3] = qHTS assay for identifying genotoxic compounds that show differential cytotoxicity against isogenic chicken DT40 cell lines with known DNA damage response pathways - Rad54/Ku70 mutant cell line (AID 743015); settings: DT40 Rad54/Ku70 mutant viability, CellTiter-Glo, 40 h; series mostly up to 66.8 µM; note: nearly all actives have a fitted effect of over 60% in size; note: potency is the fitted concentration of half-maximal effect
[4] = qHTS assay for identifying genotoxic compounds that show differential cytotoxicity against isogenic chicken DT40 cell lines with known DNA damage response pathways - Rev3 mutant cell line (AID 743014); settings: chicken DT40 Rev3-/- viability, CellTiter-Glo, 40 h; series mostly up to 68.4 µM; note: nearly all actives have a fitted effect of over 55% in size; note: potency is the fitted concentration of half-maximal effect
[5] = qHTS assay to identify small molecule antagonists of the androgen receptor (AR) signaling pathway using the MDA cell line - cell viability counter screen (AID 743041; note: nearly all actives have a fitted effect of over 45% in size); settings: MDA-kb2 viability, CellTiter-Fluor, 16 h, cells co-treated with R1881 androgen agonist; series mostly up to 70.3 µM
Method in brief: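 qHTS viability read-out; MDA-kb2 AR-luc; R1881-stimulated; 16 h exposure at 37C, 0% CO2; CellTiter-Fluor, 30 min; fluorescence intensity.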

[6] = qHTS assay to identify small molecule antagonists of the androgen receptor (AR) signaling pathway - cell viability counter screen (AID 743033; note: nearly all actives have a fitted effect of over 45% in size); settings: AR-bla HEK293 viability, CellTiter-Glo luminescence, 16 h; series mostly up to 58.5 µM
[7] = biological target: Androgen receptor (Homo sapiens) (UniProt P10275); assay: qHTS assay to identify small molecule antagonists of the androgen receptor (AR) signaling pathway (AID 743035; active = well fitted inhibition curve with a large enough effect in the signal ratio in the repeat runs, not every such curve was filed as active; the % refers to the signal ratio; note: potency is the fitted concentration of half-maximal effect); settings: HEK293 AR-UAS-bla, R1881-stimulated, beta-lactamase FRET, 16 h; series mostly up to 58.5 µM
Sequence of Androgen receptor (Homo sapiens) (P10275 whole entry, looked up): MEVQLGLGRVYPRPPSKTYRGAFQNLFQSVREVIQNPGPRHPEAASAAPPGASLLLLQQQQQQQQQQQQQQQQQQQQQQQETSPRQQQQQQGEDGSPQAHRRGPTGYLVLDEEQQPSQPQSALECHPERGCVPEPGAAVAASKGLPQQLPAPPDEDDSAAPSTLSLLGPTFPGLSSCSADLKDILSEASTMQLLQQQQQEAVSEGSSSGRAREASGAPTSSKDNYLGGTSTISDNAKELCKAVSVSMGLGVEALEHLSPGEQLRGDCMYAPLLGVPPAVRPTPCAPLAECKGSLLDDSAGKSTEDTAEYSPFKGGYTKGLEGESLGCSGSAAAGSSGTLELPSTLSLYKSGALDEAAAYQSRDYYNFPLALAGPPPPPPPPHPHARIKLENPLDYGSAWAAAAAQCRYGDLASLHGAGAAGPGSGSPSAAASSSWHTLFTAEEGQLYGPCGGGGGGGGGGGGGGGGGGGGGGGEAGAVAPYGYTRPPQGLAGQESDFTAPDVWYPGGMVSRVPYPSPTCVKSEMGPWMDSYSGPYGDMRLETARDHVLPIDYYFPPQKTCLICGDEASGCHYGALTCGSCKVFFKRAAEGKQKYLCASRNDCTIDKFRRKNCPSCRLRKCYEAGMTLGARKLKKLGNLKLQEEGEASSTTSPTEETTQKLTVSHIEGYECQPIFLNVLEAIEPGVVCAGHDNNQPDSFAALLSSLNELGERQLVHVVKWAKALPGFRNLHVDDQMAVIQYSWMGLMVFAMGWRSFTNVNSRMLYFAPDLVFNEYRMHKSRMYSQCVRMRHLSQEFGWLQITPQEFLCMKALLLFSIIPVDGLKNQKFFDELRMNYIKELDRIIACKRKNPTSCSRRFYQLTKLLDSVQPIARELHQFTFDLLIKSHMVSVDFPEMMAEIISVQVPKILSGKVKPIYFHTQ
Method in brief: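 AR-bla HEK293 reporter cells; 4 h settle at 37C/5% CO2; compound + R1881 agonist, 16 h at 37C; LiveBLAzer B/G FRET substrate 2 h RT; fluorescence intensity read. qHTS format.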

[8] = biological target: Androgen receptor (Homo sapiens) (UniProt P10275); assay: qHTS assay to identify small molecule agonists of the androgen receptor (AR) signaling pathway (AID 743036; active = well fitted activation curve with a large enough effect in the signal ratio in the repeat runs, with a control signal flat, not every such curve was filed as active; the % refers to the signal ratio); settings: HEK293 AR-UAS-bla GripTite, beta-lactamase FRET ratio, 16 h; series mostly up to 62.4 µM
Method in brief: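 Screening used 2,000 AR-bla HEK293 cells per well, treated 16 h at 37C with test compounds in DMSO alongside positive and DMSO-only controls; beta-lactamase activity was then read by LiveBLAzer B/G FRET fluorescence after 2 h at room temperature.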

[9] = biological target: Androgen receptor (Homo sapiens) (UniProt P10275); assay: qHTS assay to identify small molecule agonists of the androgen receptor (AR) signaling pathway using the MDA cell line (AID 743040; note: nearly all actives have a fitted effect of over 20% in size); settings: MDA-kb2 AR-luc cells, MMTV luciferase, 16 h; series mostly up to 70.3 µM
Method in brief: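 Agonist activity is measured as luciferase luminescence in human MDA-kb2 cells whose MMTV reporter responds to both AR and GR. Compounds in DMSO incubate 16 h at 37C, 0% CO2, and ONE-Glo is read after 30 min.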

[10] = biological target: Androgen receptor (Homo sapiens) (UniProt P10275); assay: qHTS assay to identify small molecule antagonists of the androgen receptor (AR) signaling pathway using the MDA cell line (AID 743042; note: nearly all actives have a fitted effect of over 55% in size; note: potency is the fitted concentration of half-maximal effect); settings: MDA-kb2 AR-luc, MMTV luciferase, R1881 antagonist, 16 h; series mostly up to 70.3 µM
Method in brief: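 MDA-kb2 cells (human breast carcinoma, stably carrying an MMTV-luciferase reporter responsive to AR and GR) were plated at 3,000 cells/well and preincubated 5 hr at 37C, then given compound plus R1881 agonist for 16 h. ONE-Glo luminescence was read.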

Compound	Potency [1]	Potency [2]	Potency [3]	Potency [4]	Potency [5]	Potency [6]	Potency [7]	Potency [8]	Potency [9]	Potency [10]
CCCCCCCCCC[N+](C)(CCCCCCCCCC)CCC[Si](OC)(OC)OC	inactive	5.45 µM (active)	7.7 µM (active)	–	–	–	–	–	–	–
Cc1cccc(C)c1NC(=O)C1CCCCN1C (centres undefined)	inactive	inactive	inactive	inactive	inactive	–	–	–	–	–
O=C1CCC(c2ccc(-n3ccnc3)cc2)=NN1	inactive	inactive	inactive	inactive	inactive	–	–	–	–	–
Cc1ccc(C(C)(C)c2ccc(C)cc2)cc1	inactive	inactive	–	inactive	inactive	inactive	–	–	–	–
NS(=O)(=O)c1cc(Cl)c(Cl)c(S(N)(=O)=O)c1	inactive	inactive	inactive	inactive	inactive	–	–	–	–	–
O=C(O)c1cc(O)c2c(c1)[C@H]([C@H]1c3cc(C(=O)O)cc(O)c3C(=O)c3c(O[C@@H]4O[C@H](CO)[C@@H](O)[C@H](O)[C@H]4O)cccc31)c1cccc(O[C@@H]3O[C@H](CO)[C@@H](O)[C@H](O)[C@H]3O)c1C2=O	inactive	inactive	inactive	inactive	inactive	–	–	–	–	–
NCCCC[C@H](NC(=O)[C@@H]1CCCN1C(=O)[C@@H]1CSSC[C@H](N)C(=O)N[C@@H](Cc2ccc(O)cc2)C(=O)N[C@@H](Cc2ccccc2)C(=O)N[C@@H](CCC(N)=O)C(=O)N[C@@H](CC(N)=O)C(=O)N1)C(=O)NCC(N)=O	inactive	inactive	inactive	–	inactive	inactive	inactive	inactive	inactive	inactive
Cc1ccc(Cl)c(N)c1Cl	inactive	61.1 µM (active)	inactive	68.6 µM (active)	inactive	–	–	–	–	–
N=C(N)n1cccn1	inactive	inactive	inactive	inactive	inactive	–	–	–	–	–
NCCO/C=C/[C@H](N)C(=O)O	inactive	inactive	inactive	inactive	inactive	–	–	–	–	–
CC(C)(COP(=O)(O)OP(=O)(O)OC[C@H]1O[C@@H](n2cnc3c(N)ncnc32)[C@H](O)[C@@H]1OP(=O)(O)O)C(O)C(=O)NCCC(=O)NCCS (some centres undefined)	inactive	inactive	inactive	inactive	inactive	–	–	–	–	–
CSCCC(N)C(=O)O (centres undefined)	inactive	inactive	inactive	inactive	inactive	–	–	–	–	–
O=C1c2ccccc2C(=O)C1c1ccc(F)cc1	inactive	inactive	inactive	–	inactive	inactive	inactive	inactive	inactive	inactive
CCCCCN=C(N)N/N=C/c1c[nH]c2ccc(OC)cc12	inactive	inactive	–	inactive	inactive	inactive	–	–	–	–
CS(=O)(=O)c1ccc([C@@H](O)[C@@H](COC(=O)CN)NC(=O)C(Cl)Cl)cc1	inactive	5.96 µM (active)	7.5 µM (active)	6.68 µM (active)	inactive	–	–	–	–	–
NC(=O)c1cc[n+](CC2=C(C(=O)O)N3C(=O)[C@@H](NC(=O)C(c4ccccc4)S(=O)(=O)[O-])[C@H]3SC2)cc1 (some centres undefined)	inactive	inactive	–	inactive	inactive	–	inactive	–	inactive	inactive
CC(C)c1ccc2sc3ccccc3c(=O)c2c1	inactive	48.6 µM (active)	54.5 µM (active)	54.5 µM (active)	inactive	–	–	–	–	–
NC(=O)[C@@H]1CCCN1C(=O)[C@H](Cc1cnc[nH]1)NC(=O)[C@@H]1CCC(=O)N1	inactive	inactive	inactive	inactive	inactive	–	–	–	–	–
C[C@@H]1O[C@@H]1P(=O)(O)O	inactive	inactive	inactive	–	inactive	inactive	inactive	inactive	inactive	inactive
NC(=O)CC[C@@H]1NC(=O)[C@H](Cc2ccccc2)NC(=O)[C@H](Cc2ccc(O)cc2)NC(=O)[C@@H](N)CSSC[C@@H](C(=O)N2CCC[C@H]2C(=O)N[C@@H](CCCN=C(N)N)C(=O)NCC(N)=O)NC(=O)[C@H](CC(N)=O)NC1=O	inactive	inactive	inactive	inactive	inactive	–	–	–	–	–
CN1[C@@H](CC(=O)c2ccccc2)CCC[C@H]1C[C@H](O)c1ccccc1	inactive	26.6 µM (active)	–	inactive	–	inactive	–	–	–	–
COc1cccc2c1[C@@H]1CN(CCCCn3c(=O)[nH]c4c(sc5ncc(-c6ccccc6)nc54)c3=O)C[C@@H]1CO2	inactive	13.3 µM (active)	11.9 µM (active)	18.8 µM (active)	–	–	–	–	inactive	29.8 µM (active)
CC(=O)O[C@H]1C[C@@H]2CC[C@@H]3[C@H](CC[C@@]4(C)[C@H]3C[C@H]([N+]3(C)CCCCC3)[C@@H]4OC(C)=O)[C@@]2(C)C[C@@H]1[N+]1(C)CCCCC1	inactive	inactive	inactive	inactive	inactive	–	–	–	–	–
CO/N=C(\C(=O)N[C@@H]1C(=O)N2C(C(=O)[O-])=C(C[n+]3ccc(N)n3CCO)CS[C@H]12)c1csc(N)n1	inactive	inactive	inactive	inactive	inactive	–	–	–	–	–
CCOc1ccc(NC(=S)Nc2ccc(OCC)cc2)cc1	inactive	inactive	–	inactive	inactive	inactive	–	–	–	–

Compound	Potency [1]	Potency [2]	Potency [3]	Potency [4]	Potency [5]	Potency [6]	Potency [7]	Potency [8]	Potency [9]	Potency [10]
N#Cc1c(N(CC(=O)O)CC(=O)O)sc(C(=O)O)c1CC(=O)O	inactive	inactive	inactive	–	inactive	inactive	–	–	–	–
C[C@@H]1C[C@H]2[C@@H]3C[C@H](F)C4=CC(=O)C=C[C@]4(C)[C@@]3(Cl)[C@@H](O)C[C@]2(C)[C@H]1C(=O)COC(=O)C(C)(C)C	inactive	inactive	inactive	–	inactive	inactive	–	–	–	–
CN(C/C=C/c1ccccc1)Cc1cccc2ccccc12	inactive	26.6 µM (active)	26.6 µM (active)	–	inactive	inactive	–	–	–	–
O=C1CC[C@@H](C(=O)N[C@H]2C[C@@H]2c2ccccc2)N1	inactive	inactive	inactive	–	inactive	inactive	–	–	–	–
O=P(O)(O)C(O)(Cn1ccnc1)P(=O)(O)O	inactive	inactive	inactive	–	inactive	inactive	–	–	–	–
O=C(O)/C=C/C(O)c1ccc(Cl)cc1 (centres undefined)	inactive	inactive	inactive	–	inactive	inactive	inactive	–	inactive	inactive
Nc1c(CC(=O)O)cccc1C(=O)c1ccccc1	inactive	inactive	inactive	–	inactive	inactive	inactive	–	inactive	inactive
CC(CNC(=O)c1cccnc1)NC(=O)c1cccnc1 (centres undefined)	inactive	inactive	inactive	–	inactive	inactive	–	–	–	–
COc1ccc(/C=N/NC(=O)c2ccncc2)c(C(=O)O)c1OC	inactive	inactive	inactive	–	inactive	inactive	–	–	–	–
C=C1[C@H](CO)[C@@H](O)C[C@@H]1n1cnc2c(=O)[nH]c(N)nc21	inactive	0.0237 µM (active)	0.0335 µM (active)	–	inactive	inactive	–	inactive	inactive	inactive
O=c1[nH]c(=O)n([C@H]2C[C@H](O)[C@@H](CO)O2)cc1/C=C/Br	inactive	inactive	inactive	–	inactive	inactive	–	–	–	–
CCCCCCCCCC(=O)NO	inactive	inactive	inactive	–	inactive	inactive	–	–	–	–
CON=C1C[C@]2(C[C@@H]3C[C@@H](C/C=C(\C)C[C@@H](C)/C=C/C=C4\CO[C@@H]5[C@H](O)C(C)=C[C@@H](C(=O)O3)[C@]45O)O2)O[C@H](/C(C)=C/C(C)C)[C@H]1C	7.56 µM (active) and 10.7 µM (active)	13.3 µM (active) and 16.8 µM (active)	10.6 µM (active) and 13.3 µM (active)	–	inactive	inactive	7.56 µM (active)	–	–	inactive
O=C(O)[C@H]1CN(C/C=C/P(=O)(O)O)CCN1	inactive	inactive	inactive	–	inactive	inactive	–	–	–	–
Nc1cc(Cl)c(NC2=NCCN2)c(Cl)c1	inactive	inactive	inactive	–	inactive	inactive	–	–	–	–
CN[C@H](CC(C)C)C(=O)N[C@H]1C(=O)N[C@@H](CC(N)=O)C(=O)N[C@H]2C(=O)N[C@H]3C(=O)N[C@H](C(=O)N[C@@H](C(=O)O)c4cc(O)cc(O)c4-c4cc3ccc4O)[C@H](O)c3ccc(c(Cl)c3)Oc3cc2cc(c3O[C@@H]2O[C@H](CO)[C@@H](O)[C@H](O)[C@H]2O[C@H]2C[C@](C)(N)C(O)[C@H](C)O2)Oc2ccc(cc2Cl)[C@H]1O (some centres undefined)	inactive	inactive	inactive	–	inactive	inactive	–	–	–	–
O=C(O)c1ccc(NC2OC[C@@H](O)[C@H](O)[C@H]2O)cc1 (some centres undefined)	inactive	inactive	inactive	–	inactive	inactive	–	–	–	–
COc1cc2c(cc1OC)[C@@H](Cc1cc(OC)c(OC)c(OC)c1)[N+](C)(CCCOC(=O)CC/C=C/CCC(=O)OCCC[N+]1(C)CCc3cc(OC)c(OC)cc3[C@H]1Cc1cc(OC)c(OC)c(OC)c1)CC2 (some centres undefined)	inactive	inactive	inactive	–	inactive	inactive	–	–	–	–
O=C(CCCCCCCCc1cccnc1)N1CCC(C=C(c2ccccc2)c2ccccc2)CC1	34.7 µM (active)	48.6 µM (active)	24.3 µM (active)	–	inactive	inactive	–	inactive	inactive	inactive
c1ccc(-n2cnnn2)cc1	inactive	inactive	inactive	–	inactive	inactive	–	–	–	–
CC/C(=C(/CC)c1ccc(OP(=O)(O)O)cc1)c1ccc(OP(=O)(O)O)cc1	inactive	inactive	inactive	–	inactive	inactive	–	–	–	–
CC(C)[C@H](NC(=O)[C@H](CC(=O)O)NC(=O)[C@H](CCCCN)NC(=O)[C@@H](N)CCCN=C(N)N)C(=O)N[C@@H](Cc1ccc(O)cc1)C(=O)O (H-RKDVY-OH)	inactive	inactive	inactive	–	inactive	inactive	–	–	–	–
COC(=O)[C@H]1[C@H]2C[C@H]3c4[nH]c5ccccc5c4CCN3C[C@H]2CC[C@@H]1O	inactive	inactive	inactive	–	inactive	inactive	–	–	–	–
CO/N=C(\C(=O)N[C@@H]1C(=O)N2C(C(=O)O)=C(CSc3cnns3)CS[C@H]12)c1csc(N)n1	inactive	inactive	inactive	–	inactive	inactive	–	inactive	inactive	inactive
CC(C)CCC[C@@H](C)[C@H]1CC[C@H]2[C@@H]3CC[C@@H]4C[C@H](O)CC[C@]4(C)[C@H]3CC[C@]12C	inactive	inactive	inactive	–	inactive	inactive	–	–	–	–
